Assay results from publication PMC5540273 (PLoS ONE, 2017).

Columns and labels:
Settings in all cases: concentration: 1 μM, replicates: in singlicate; n = 1
PCTK2 = system: T1, PCTK2
T1 construct: gene CDK17

PCTK3 = system: T2, PCTK3
T2 construct: gene CDK18

PDGFRA = system: PDGFRA
PDGFRB = system: PDGFRB
PDPK1 = system: PDPK1
PFTAIRE2 = system: PFTAIRE2
PFTK1 = system: T3, PFTK1
T3 construct: gene CDK14

PHKG1 = system: PHKG1
PHKG2 = system: PHKG2
PIK3C2B = system: PIK3C2B
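Further: KINOMEscan kinase panel screen.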

Structure (SMILES)	%Inh (PCTK2) [%]	%Inh (PCTK3) [%]	%Inh (PDGFRA) [%]	%Inh (PDGFRB) [%]	%Inh (PDPK1) [%]	%Inh (PFTAIRE2) [%]	%Inh (PFTK1) [%]	%Inh (PHKG1) [%]	%Inh (PHKG2) [%]	%Inh (PIK3C2B) [%]
O=C(Nc1cccc(Oc2ccc3nc(NC(=O)C4CC4)cn3n2)c1)c1ccccc1C(F)(F)F	0	6	99.7	100	0	7	0	18	6	0
Nc1ncnc2c1nc(-c1ccccc1)n2-c1ccccc1 [SKF-97293]	0	0	36	0	2	6	25	17	0	4
COCCOCCOc1cc2ncc3c4ccc(C#N)cc4[nH]c3c2cc1OC	6	13	98.2	92.9	34	48	21	94.5	97.7	0
CCn1c(-c2nonc2N)nc2c(C#CC(C)(C)O)nc(OC[C@H](N)c3ccccc3)cc21 [GSK943949]	0	0	11	5	0	0	0	0	5	0
Fc1ccc(-c2ncn(C3CCNCC3)c2-c2ccnc(Oc3ccc(-c4ccccc4)cc3)n2)cc1 [SB-245391]	1	2	23	12	21	13	9	0	0	27
O=C(Nc1n[nH]c2cc(-c3ccoc3)ccc12)C1CC1 [SB-738481]	51	22	62	90	0	21	29	0	0	7
CC(=O)Nc1nc2cnc(Nc3cc(NC(=O)c4cccc(C5(C#N)CC5)c4Cl)ccc3C)nc2s1	9	0	97.7	100	1	23	0	12	17	0
CC(=O)N1CCN(c2ccc(Nc3nccc(-c4sc(C(C)C)nc4-c4cccc(NS(=O)(=O)c5cccc(Cl)c5)c4)n3)cn2)CC1 [GSK1660437]	99.9	100	73	99	0	49	57	0	0	0
Cc1ccc(S(=O)(=O)Nc2ccc(Nc3nccc(Nc4cccc5[nH]ncc45)n3)cc2)cc1 [GSK581271]	0	12	0	73	0	12	10	0	0	0
COc1cc(Nc2nccc(-c3c(-c4cccc(NC(=O)c5c(F)cccc5F)c4)nn4ncccc34)n2)cc(OC)c1OC [GSK327238]	0	5	90.2	100	16	4	5	0	3	0
Cc1ccc(C)c(NC(=O)NC2CCN(c3ccnc(Nc4ccc(F)cc4)n3)C2)c1 (centres unmarked) [GSK1379720]	0	10	0	4	0	4	0	0	0	0
CC(C)(C)c1ccc2nccc(Nc3cccc(O)c3)c2c1 [GW856795]	0	0	81	1	96.3	0	0	0	9	38
O=C(NC1CCN(c2ccnc(Nc3ccc(F)cc3)n2)C1)c1cc2ccccc2s1 (centres unmarked) [GSK1379716]	11	32	0	28	0	25	13	19	7	0
Cl.c1ccc(-c2ccc3c(Nc4ccc5[nH]ccc5c4)ccnc3c2)nc1 [GW440138]	6	28	99.2	99.9	0	0	14	0	0	0
Cn1cc(-c2[nH]c3cc(NC(=O)[C@H](N)C4CCCCC4)cc4c3c2C=NNC4=O)cn1	0	0	99.7	100	75	5	5	65	23	49
Oc1cc(Nc2ccnc3cc(I)ccc23)ccc1F [GW552771]	0	15	19	49	0	0	0	0	0	0

Structure (SMILES)	%Inh (PCTK2) [%]	%Inh (PCTK3) [%]	%Inh (PDGFRA) [%]	%Inh (PDGFRB) [%]	%Inh (PDPK1) [%]	%Inh (PFTAIRE2) [%]	%Inh (PFTK1) [%]	%Inh (PHKG1) [%]	%Inh (PHKG2) [%]	%Inh (PIK3C2B) [%]
COc1ccc(CNC(=O)NC2CCN(c3ccnc(Nc4ccc(F)cc4)n3)CC2)cc1 [GSK1379788]	0	0	0	35	0	0	13	0	0	0
CNC(=O)c1ccccc1Nc1nc(Nc2ccc(N3CCOCC3)cc2)ncc1Cl.Cl [GSK1576028]	43	0	80	100	42	43	17	84	72	17
COC(=O)Nc1nc2cc(Oc3ccc(NC(=O)Nc4cc(C(F)(F)F)ccc4F)cn3)ccc2[nH]1.Cl.Cl [GW681170]	16	16	94.7	99.8	0	68	21	0	0	0
Clc1ccc(-c2nn3ncccc3c2-c2ccnc(Nc3ccc4c(c3)OCCO4)n2)cc1 [GW829116]	0	0	24	99.9	0	0	0	0	0	0
Cc1occc1-c1ncc(OC[C@@H](N)Cc2c[nH]c3ccccc23)cc1-c1ccc2[nH]nc(C)c2c1.O=C(O)C(F)(F)F [GSK682037]	0	0	0	81	0	16	14	0	0	0
COc1ccc(-c2coc3ccc(-c4nnc(SCc5ccc(OC)c(C(F)(F)F)c5)o4)cc23)cc1	9	9	23	16	12	0	19	3	4	0
Cl.Cl.NCC(NCc1ccc(-c2ccnc3[nH]ccc23)s1)c1ccccc1 (centres unmarked) [GSK1321565]	0	0	5	44	0	4	1	19	13	0
NCCCC(NC(=O)c1cc(Br)c(-c2ccnc3[nH]ccc23)s1)c1ccccc1.O=C(O)C(F)(F)F.O=C(O)C(F)(F)F (centres unmarked) [GSK1287544]	0	0	0	28	14	25	0	0	0	0
CN(C)S(=O)(=O)c1cc(-c2ccc3nccc(-c4cccc(S(N)(=O)=O)c4)c3c2)cnc1N [GSK1669921]	0	0	0	16	9	31	17	0	8	95.5
CCS(=O)(=O)c1ccc(OC)c(Nc2nccc(-c3c(-c4cccc(NC(=O)c5c(F)cccc5F)c4)nn4ncccc34)n2)c1 [GSK326180]	0	18	0	40	0	27	17	1	0	0
Cc1ccc(F)c(C(=O)Nc2cccc(-c3nn4ccccc4c3-c3ccnc(Nc4cccc(F)c4)n3)c2)c1F [GSK361061]	0	16	6	99.7	11	18	11	14	6	0
Cn1cc(-c2ccc3c(c2)CCN3C(=O)Cc2cccc(Cl)c2)c2c(N)ncnc21 [GSK2606590]	0	7	84	100	40	18	32	17	0	89
Cl.Cl.NCC(C(=O)Nc1cc(Br)c(-c2ccnc3[nH]ccc23)s1)c1ccccc1 (centres unmarked) [GSK1269851]	6	0	0	38	0	24	28	49	0	0
COc1cccc(C(=O)Nc2cccc(Oc3ccc4nc(NC(=O)C5CC5)cn4n3)c2)c1	0	12	99.9	100	0	8	4	0	0	0
COc1cc(Nc2nccc(N3CCC(NC(=O)c4cc5ccccc5s4)C3)n2)cc(OC)c1OC (centres unmarked) [GSK1379760]	9	20	0	44	50	7	0	12	0	0
CCc1ccc(-c2ccc3c(c2)-c2c(cnn2C)S(=O)(=O)N3C)cc1	10	0	0	6	4	0	0	5	0	8
